Experimental findings from the supplement of paper PMC10338343 are described below.

± gives the standard deviation.

The assay has as its system MILI (PIWIL2) piRISC loaded with piRNA #1 (26 nt). Put plainly: pre-steady-state target cleavage rate (min^-1); guide: piRNA #1 5'p-UGAGGUAGUAGGUUGUAUAGUAUCCA; MIWI and MILI are mouse PIWI proteins and EfPiwi is from a freshwater sponge; tags in brackets are library labels; higher = faster piRNA-guided slicing of the target. The settings on record: auxiliary factor: 500 nM mouse GTSF1. An outline of the steps: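 Cleave-'n-Seq used a transcribed, DNA-blocked target RNA library at 0.1 nM and active affinity-purified piRISC with one synthetic guide at 1 nM, with or without 500 nM GTSF1 partner protein, in HEPES–potassium acetate buffer at 33 °C for 0–8 or 0–960 min. Uncleaved targets were sequenced and normalised to depth and to weakly complementary targets, and three trials were pooled with k3 capped at 0.0001 min^-1. The pre-steady-state cleavage rate was estimated by a burst-and-steady-state fit.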
For GGAGACCUAUGAAUACAACGUACUUCCUCA, the “pre-steady-state target cleavage rate” value worked out at 0.00328 ± 0.0027.
On to GGAGACCUAUGUAUACAACCUACUACCUA, for which the “pre-steady-state target cleavage rate” value worked out at 0.044 ± 0.0064.
Turning to GGAGACCUAACUAAACAACCUACUACCUGA, the “pre-steady-state target cleavage rate” value was determined as 0.0558 ± 0.021.
For GGAGACCUAUGAAUACAACCUACUGACCUCA the value was 0.00755 ± 0.0029.
With GGAGACUAUACUAUACAACCUACUACCUCA, the “pre-steady-state target cleavage rate” value is 0.171 ± 0.014.
For GGAGACCUUACUAUACAACCUACUACGCUCA the value was 0.256 ± 0.019.
For the sequence GGAGACCAUUCUAUACAACCAACUACCUCA, the “pre-steady-state target cleavage rate” value turned out to be 0.0079 ± 0.0026.
For GGAGACCUUACUAUACAACCUACUACACUCA the value was 0.15 ± 0.022; for GGAGACCAUACUUUACAUCCUACUACCUCA, 0.296 ± 0.029; for GGAGACCUAUCUAUAGUUCCUACUACCUCA, 0.0473 ± 0.012.
For GGAGACCUUACUUUACAACCUACUAGCUCA the value was 0.111 ± 0.02; for GGAGACCUAUCUUUACAACCUACAACCUCA, 0.0745 ± 0.01; for GGAGACCUAUGAAAACAUCCUACUACCUCA, 0.00361 ± 0.0024.
Under GGAGACCUUACUAUACAUCCUACUUCCUCA stands 0.183 ± 0.031; under GGAGACCUAACUAUACUACCUACUACGUCA, 0.0596 ± 0.018; under GGAGACCUAUCUAUCACAACCUACUACCUCA, 0.0519 ± 0.01.
